Measurements taken from PubChem BioAssay AID1259415 (National Center for Advancing Translational Sciences (NCATS), 2018).
In all, about 410,000 compounds went through this assay and about 18,000 (4.4%) were called active. About 7% were inconclusive and are not listed. Cut-off read from the data, not from the text of the source: active = activity change below about -60%; inconclusive = no clear call, values can overlap the other calls; inactive = above about -39%. Many of the other results were omitted from the sample, so actives are more common in it than they were.

Test: qHTS Assay for inhibitors of the human cytomegalovirus (HCMV)
Conditions: HFF cells, HCMV-luciferase reporter, 72 h; at 57.5 µM; hits give low values
Outline: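 HFF cells seeded 16 h at 37C, treated with compounds, infected with luciferase-reporter HCMV at MOI 1 PFU/cell; luciferase read at 72 h post infection, normalized to buffer-only and Salinomycin controls.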
% is set by controls: 0 for no effect and ±100 for the full control effect.

| SMILES | activity change, negative = inhibition |
| --- | --- |
| CCOc1cccc(C(=O)Nc2nnc(S(=O)(=O)N(C)c3ccc(C)cc3)s2)c1 | -25.8% (inactive) |
| CCC(=O)N1c2ccccc2CC1C(=O)N1CCN(c2ccccc2)CC1 (centres undefined) | 2.26% (inactive) |
| CCOc1cc(-c2cc(-c3ccc(NC(C)=O)cc3)nc(N)c2C#N)ccc1O | -70.4% (active) |
| CCOC(=O)c1cc2c(n(-c3ccc(C)cc3)c1=O)CCCC2=O | -27.5% (inactive) |
| CC1=C(c2ccc(F)cc2)S(=O)(=O)N=C1N1CCC(C(=O)NCCc2ccccc2C)CC1 | -1.97% (inactive) |
| COc1ccccc1CNS(=O)(=O)c1cc(Br)cc2c1N(C(C)=O)C(C)C2 (centres undefined) | -27.7% (inactive) |
| CC1=C(C(=O)N2CCN(c3cccc(C(F)(F)F)c3)CC2)C2(CCCCC2)OC1=O | 30.4% (inactive) |
| Cc1cc(NC(=O)/C=C/C(=O)N(CC(=O)NC2CCCC2)c2ccc(F)cc2)no1 | 29.1% (inactive) |
| CCN(CC)c1ccc(/C=N/NC(=O)CNC(=O)c2cccs2)cc1 | -20% (inactive) |
| CC(=O)c1ccc(NC(=O)c2nc3nc(C)cc(C(F)F)n3n2)cc1 | 19.3% (inactive) |
| CCOCCCNC(=S)Nc1ccc2nc(N3CCN(CC)CC3)cc(C)c2c1 | -1.19% (inactive) |
| O=C(N/N=C/c1cccc2cccnc12)[C@H]1C[C@@H]1c1ccccc1 | 20.4% (inactive) |
| CC(=O)Oc1cc2c(C(=O)NCCN3CCOCC3)c(C)oc2c2ccccc12 | 55.4% (inactive) |
| Cc1cc(OCC(=O)Nc2ncn[nH]2)c(C)c(C)c1Br | 1.07% (inactive) |
| Cc1cc(Cl)c(S(=O)(=O)NCCC(=O)O)cc1OCC(N)=O | 8.87% (inactive) |
| CC1(C)OC(=O)C2=C(C[C@@H](C3CC3)O[C@H]2c2ccc(Cl)cc2)O1 | -11.9% (inactive) |
| CC(C)C(=O)Nc1nnc(SCC(=O)N2C(C)CCCC2C)s1 (centres undefined) | -28.8% (inactive) |
| COc1ccccc1N(C)S(=O)(=O)c1ccc(C(=O)N2CCC(C(N)=O)CC2)cc1 | 63.1% (inactive) |
| COc1ccc(NC(=O)C2(C)Cc3c(-c4ccc(C(N)=O)cc4)ccnc3O2)cc1 (centres undefined) | 32.9% (inactive) |
| COC(=O)c1cccc(Cn2nnc3sc4c(c3c2=O)CCC(C(C)(C)C)C4)c1 (centres undefined) | 27.6% (inactive) |
| O=C(CCNS(=O)(=O)c1ccccc1C(F)(F)F)Nc1ccncc1 | 6.98% (inactive) |
| Cc1ccc(NC(=O)c2nc(S(=O)(=O)Cc3cccc(C)c3)ncc2Cl)cc1 | -94.3% (active) |
| Oc1cccc(C2c3[nH]c4ccccc4c3CCN2Cc2cnn(-c3ccccc3)c2)c1 (centres undefined) | 19.4% (inactive) |
| CCc1cccc(NC(=O)COC(=O)C2CCN(c3ccc(C(F)(F)F)cn3)CC2)c1 | -14.3% (inactive) |
| Cc1ccc(NC(=O)CN2C(=O)CC(C)Sc3ccccc32)c(C)c1 (centres undefined) | -2.3% (inactive) |
| COc1ccc(NC(=O)Nc2cccc(-c3noc(C)n3)c2)cc1 | -15.1% (inactive) |
| COc1ccc(NC(=O)Nc2ccc3nsnc3c2)cc1 | -62.9% (active) |

| SMILES | activity change, negative = inhibition |
| --- | --- |
| COc1ccc(NC(=O)CCc2nnc3n(CC(C)C)c(=O)c4ccccc4n23)cc1OC | -15.8% (inactive) |
| Cc1ccsc1/C=N/NC(=O)Cc1cc(=O)[nH][nH]1 | 80.6% (inactive) |
| CCOc1ccc(C2C(C(=O)Nc3ccc(Cl)cc3)=C(C)Nc3nc(C(F)(F)F)nn32)cc1 (centres undefined) | -84.1% (active) |
| O=C(NCCS(=O)(=O)N1CCN(c2ccc(F)cc2)CC1)c1ccccc1Br | 20.8% (inactive) |
| O=C(Nc1cccc(S(=O)(=O)N2CCCCC2)c1)c1ccc2c(c1)OCO2 | -69% (active) |
| CCOCCc1nn2c(=O)cc(COC(=O)CNC(=O)c3ccc(C(C)(C)C)cc3)nc2s1 | -3.83% (inactive) |
| CCC(=O)N1CCc2cc(S(=O)(=O)NC(C(=O)N3CCc4ccccc4C3)C(C)C)ccc21 (centres undefined) | -14.7% (inactive) |
| O=C(CC1Sc2ccccc2NC1=O)NNc1ccc(Cl)c(Cl)c1 (centres undefined) | -35.8% (inactive) |
| O=C(CCC(=O)N1CC2CCCN2c2ccccc21)NCc1ccccc1Cl (centres undefined) | -6.89% (inactive) |
| Cc1cccc2cc(CN(Cc3nnnn3Cc3ccccc3)C3CCCC3)c(=O)[nH]c12 | -5.56% (inactive) |
| CN(CC(=O)Nc1cccc(C(F)(F)F)c1)S(=O)(=O)c1cccs1 | 20.2% (inactive) |
| COCCNC(=S)N/N=C/c1c(C)[nH]c2ccccc12 | -68.5% (active) |
| COc1ccc(/C=N/Nc2ccccc2C(=O)O)cc1 | -64.5% (active) |
| COc1ccc(CCC(=O)Nc2ccc(Cl)c(S(=O)(=O)N3CCOCC3)c2)cc1OC | -69% (active) |
| COc1cc(OC)c2c(c1)OC(=O)CC2c1cc(OC)c(OC)c(OC)c1 (centres undefined) | -7.37% (inactive) |
| CC(=O)NC(c1ccccc1)c1nc(-c2cccc(C(C)C)c2)cs1 (centres undefined) | -66.8% (active) |
| Cc1ccc(-c2noc(CNC(=O)c3ccoc3C)n2)cc1 | -11.6% (inactive) |
| COc1ccc(Nc2ncc(C(=O)Nc3cc(C)ccc3OC)c3ccccc23)cc1 | -108% (active) |
| Cc1cc(NC(=O)CS(=O)(=O)c2cn(C)c3ccccc23)no1 | -74.2% (active) |
| CCOc1ccc(N(CC)S(=O)(=O)N2CCCC(C(=O)Nc3ccc(C(C)=O)cc3)C2)cc1 (centres undefined) | 11.4% (inactive) |
| COc1ccc2nc3n(c(=O)c2c1)-c1ccc(Cl)cc1C(=O)NC3Cc1ccccc1 (centres undefined) | -25.7% (inactive) |
| COc1ccc(CCNC(=O)CCc2cn(C)c3ccccc23)c(OC)c1 | -11% (inactive) |
| COc1ccc2c(Cl)c(-c3nnco3)sc2c1 | -7.84% (inactive) |
| CCOC(=O)C1CCN(Cc2nnc(-c3cccc(Br)c3)o2)CC1 | -20.4% (inactive) |
| COc1ccc(NC(=O)c2ccc3oc(=O)c(S(=O)(=O)c4ccc(F)cc4)cc3c2)c(OC)c1 | 10.2% (inactive) |
| Cc1ccc(Cl)cc1N1CCN(S(=O)(=O)c2cc3[nH]c(=O)c(=O)[nH]c3cc2C)CC1 | 14.4% (inactive) |
| CCc1ccc(C2=CC(=O)CC(C)(C)C2=O)cc1 | -23% (inactive) |
